Measured values: the supplement of paper PMC4466140

B1: unnamed (peptide)
chain: NGRRRPKFRVQLSGN

Each binder was assayed against AgAbp1 (assay: SPOT peptide array binding signal intensity (averaged, normalized) (arbitrary units (background-subtracted, floor 0; scale differs between SH3 domains)); higher = stronger binding of the SH3 domain to the peptide).
In short: (§1)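 GST-fused SH3 domains, from four yeast species, were produced in E. coli BL21(DE3) and captured on glutathione Sepharose. Membranes of cellulose carrying synthetic 15-mer peptides, in which cysteines had been replaced by serines, were exposed to each domain at 10 μg/ml overnight at 4°C in TBS-based blocking buffer. After anti-GST antibody, an HRP anti-mouse secondary and luminol, spots were imaged and quantified using Genespotter. Binding signal is normalized and background-subtracted spot intensity, averaged over replicates, in arbitrary units that differ between domains.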

Binder	SPOT peptide array binding signal intensity
B1	206

These binders were tested against AgBbc1 in the same assay as above.
In short: as §1

Binder	SPOT peptide array binding signal intensity
B1	71

What follows are binders tested against AgBem1-D1 in the same assay as above.
In short: as §1

Binder	SPOT peptide array binding signal intensity
B1	339

The binders below were run against AgBzz1-D1 in the same assay as above.
In short: as §1

Binder	SPOT peptide array binding signal intensity
B1	84

What follows are binders tested against AgBzz1-D2 in the same assay as above.
In short: as §1

Binder	SPOT peptide array binding signal intensity
B1	46

Each binder was assayed against AgCyk3 in the same assay as above.
In short: as §1

Binder	SPOT peptide array binding signal intensity
B1	5

The binders below were run against AgFus1 in the same assay as above.
In short: as §1

Binder	SPOT peptide array binding signal intensity
B1	1440

Each binder was assayed against AgHof1 in the same assay as above.
In short: as §1

Binder	SPOT peptide array binding signal intensity
B1	47.8

Each binder was assayed against AgHse1 in the same assay as above.
In short: as §1

Binder	SPOT peptide array binding signal intensity
B1	1600

The binders below were run against AgLsb1 in the same assay as above.
In short: as §1

Binder	SPOT peptide array binding signal intensity
B1	16.5

These binders were tested against AgLsb4 in the same assay as above.
In short: as §1

Binder	SPOT peptide array binding signal intensity
B1	379

What follows are binders tested against AgMyo5 in the same assay as above.
In short: as §1

Binder	SPOT peptide array binding signal intensity
B1	1.5

These binders were tested against AgNbp2 in the same assay as above.
In short: as §1

Binder	SPOT peptide array binding signal intensity
B1	430

The binders below were run against AgRvs167 in the same assay as above.
In short: as §1

Binder	SPOT peptide array binding signal intensity
B1	9

The binders below were run against AgSho1 in the same assay as above.
In short: as §1

Binder	SPOT peptide array binding signal intensity
B1	269

What follows are binders tested against AgSla1-D1-D2 in the same assay as above.
In short: as §1

Binder	SPOT peptide array binding signal intensity
B1	462

Each binder was assayed against AgSla1-D3 in the same assay as above.
In short: as §1

Binder	SPOT peptide array binding signal intensity
B1	13

The binders below were run against CaAbp1-D1 in the same assay as above.
In short: as §1

Binder	SPOT peptide array binding signal intensity
B1	596

What follows are binders tested against CaAbp1-D2 in the same assay as above.
In short: as §1

Binder	SPOT peptide array binding signal intensity
B1	855

These binders were tested against CaBbc1 in the same assay as above.
In short: as §1

Binder	SPOT peptide array binding signal intensity
B1	134

The binders below were run against CaBem1-D1 in the same assay as above.
In short: as §1

Binder	SPOT peptide array binding signal intensity
B1	74.5

The binders below were run against CaBzz1-D1 in the same assay as above.
In short: as §1

Binder	SPOT peptide array binding signal intensity
B1	185

What follows are binders tested against CaBzz1-D2 in the same assay as above.
In short: as §1

Binder	SPOT peptide array binding signal intensity
B1	114

The binders below were run against CaCyk3 in the same assay as above.
In short: as §1

Binder	SPOT peptide array binding signal intensity
B1	33

Each binder was assayed against CaFus1 in the same assay as above.
In short: as §1

Binder	SPOT peptide array binding signal intensity
B1	3650

Each binder was assayed against CaHof1 in the same assay as above.
In short: as §1

Binder	SPOT peptide array binding signal intensity
B1	0.75

These binders were tested against CaHse1 in the same assay as above.
In short: as §1

Binder	SPOT peptide array binding signal intensity
B1	202

What follows are binders tested against CaLsb1 in the same assay as above.
In short: as §1

Binder	SPOT peptide array binding signal intensity
B1	4

What follows are binders tested against CaLsb4 in the same assay as above.
In short: as §1

Binder	SPOT peptide array binding signal intensity
B1	238

The binders below were run against CaMyo5 in the same assay as above.
In short: as §1

Binder	SPOT peptide array binding signal intensity
B1	4

What follows are binders tested against CaNbp2 in the same assay as above.
In short: as §1

Binder	SPOT peptide array binding signal intensity
B1	762

The binders below were run against CaRvs167 in the same assay as above.
In short: as §1

Binder	SPOT peptide array binding signal intensity
B1	80.3

What follows are binders tested against CaRvs167-3 in the same assay as above.
In short: as §1

Binder	SPOT peptide array binding signal intensity
B1	232

Each binder was assayed against CaSho1 in the same assay as above.
In short: as §1

Binder	SPOT peptide array binding signal intensity
B1	1190

Each binder was assayed against CaSla1-D1-D2 in the same assay as above.
In short: as §1

Binder	SPOT peptide array binding signal intensity
B1	295

The binders below were run against CaSla1-D3 in the same assay as above.
In short: as §1

Binder	SPOT peptide array binding signal intensity
B1	84

What follows are binders tested against ScAbp1 in the same assay as above.
In short: as §1

Binder	SPOT peptide array binding signal intensity
B1	130

These binders were tested against ScBbc1 in the same assay as above.
In short: as §1

Binder	SPOT peptide array binding signal intensity
B1	28.8

These binders were tested against ScBem1-D1 in the same assay as above.
In short: as §1

Binder	SPOT peptide array binding signal intensity
B1	166

The binders below were run against ScBzz1-D1 in the same assay as above.
In short: as §1

Binder	SPOT peptide array binding signal intensity
B1	41

Each binder was assayed against ScBzz1-D2 in the same assay as above.
In short: as §1

Binder	SPOT peptide array binding signal intensity
B1	104

What follows are binders tested against ScCyk3 in the same assay as above.
In short: as §1

Binder	SPOT peptide array binding signal intensity
B1	131

Each binder was assayed against ScFus1 in the same assay as above.
In short: as §1

Binder	SPOT peptide array binding signal intensity
B1	2430

The binders below were run against ScHof1 in the same assay as above.
In short: as §1

Binder	SPOT peptide array binding signal intensity
B1	6.5

What follows are binders tested against ScHse1 in the same assay as above.
In short: as §1

Binder	SPOT peptide array binding signal intensity
B1	3000

These binders were tested against ScLsb1 in the same assay as above.
In short: as §1

Binder	SPOT peptide array binding signal intensity
B1	6

Each binder was assayed against ScLsb2 in the same assay as above.
In short: as §1

Binder	SPOT peptide array binding signal intensity
B1	14

Each binder was assayed against ScLsb3 in the same assay as above.
In short: as §1

Binder	SPOT peptide array binding signal intensity
B1	719

Each binder was assayed against ScLsb4 in the same assay as above.
In short: as §1

Binder	SPOT peptide array binding signal intensity
B1	42.5

What follows are binders tested against ScMyo3 in the same assay as above.
In short: as §1

Binder	SPOT peptide array binding signal intensity
B1	1.5

Each binder was assayed against ScMyo5 in the same assay as above.
In short: as §1

Binder	SPOT peptide array binding signal intensity
B1	4.75

What follows are binders tested against ScNbp2 in the same assay as above.
In short: as §1

Binder	SPOT peptide array binding signal intensity
B1	489

These binders were tested against ScPex13 in the same assay as above.
In short: as §1

Binder	SPOT peptide array binding signal intensity
B1	4

The binders below were run against ScRvs167 in the same assay as above.
In short: as §1

Binder	SPOT peptide array binding signal intensity
B1	52.7

These binders were tested against ScSho1 in the same assay as above.
In short: as §1

Binder	SPOT peptide array binding signal intensity
B1	2060

The binders below were run against ScSla1-D1-D2 in the same assay as above.
In short: as §1

Binder	SPOT peptide array binding signal intensity
B1	693

What follows are binders tested against ScSla1-D3 in the same assay as above.
In short: as §1

Binder	SPOT peptide array binding signal intensity
B1	6.5

What follows are binders tested against SpAbp1-D1 in the same assay as above.
In short: as §1

Binder	SPOT peptide array binding signal intensity
B1	561

Each binder was assayed against SpBbc1 in the same assay as above.
In short: as §1

Binder	SPOT peptide array binding signal intensity
B1	13

What follows are binders tested against SpBzz1-D1 in the same assay as above.
In short: as §1

Binder	SPOT peptide array binding signal intensity
B1	162

Each binder was assayed against SpBzz1-D2 in the same assay as above.
In short: as §1

Binder	SPOT peptide array binding signal intensity
B1	0.75

These binders were tested against SpCyk3 in the same assay as above.
In short: as §1

Binder	SPOT peptide array binding signal intensity
B1	4

The binders below were run against SpHof1 in the same assay as above.
In short: as §1

Binder	SPOT peptide array binding signal intensity
B1	269

What follows are binders tested against SpHof1-2 in the same assay as above.
In short: as §1

Binder	SPOT peptide array binding signal intensity
B1	12.5

What follows are binders tested against SpHof1-3 in the same assay as above.
In short: as §1

Binder	SPOT peptide array binding signal intensity
B1	788

What follows are binders tested against SpHse1 in the same assay as above.
In short: as §1

Binder	SPOT peptide array binding signal intensity
B1	1140

Each binder was assayed against SpLsb1 in the same assay as above.
In short: as §1

Binder	SPOT peptide array binding signal intensity
B1	10.5

The binders below were run against SpLsb4 in the same assay as above.
In short: as §1

Binder	SPOT peptide array binding signal intensity
B1	294

What follows are binders tested against SpMyo1 in the same assay as above.
In short: as §1

Binder	SPOT peptide array binding signal intensity
B1	18.8

Each binder was assayed against SpNbp2 in the same assay as above.
In short: as §1

Binder	SPOT peptide array binding signal intensity
B1	1300

Each binder was assayed against SpPex13 in the same assay as above.
In short: as §1

Binder	SPOT peptide array binding signal intensity
B1	62.5

The binders below were run against SpRvs167 in the same assay as above.
In short: as §1

Binder	SPOT peptide array binding signal intensity
B1	14.2

These binders were tested against SpSla1-D1-D2 in the same assay as above.
In short: as §1

Binder	SPOT peptide array binding signal intensity
B1	≤ 0

Each binder was assayed against SpSla1-D3 in the same assay as above.
In short: as §1

Binder	SPOT peptide array binding signal intensity
B1	43
